An excerpt weighted towards active compounds, which were near 19% of everything screened.
TDP1 cell CPT – growth inhibition of DT40 Tdp1-/-;hTDP1 cells with camptothecin (screen for TDP1 inhibitors) | chicken DT40 Tdp1-/-;hTDP1 cells + 20 nM CPT, ATP luminescence, 48 h | Potency, µM (titrated, usually from 46.2 µM), without a hit: top-dose activity change, negative = growth inhibition, hits mostly inhibitors | actives 12% (n = 420,000) | AID 686979; further: nearly all actives have a fitted effect of over 55% in size
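Cell growth measured by CellTiter-Glo luminescence after a minimum 48 h, 37 C compound exposure with 20 nM CPT in Tdp1-knockout DT40 cells stably expressing hTDP1, seeded 400/well; qHTS titration format.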
TDP1 inh – inhibitors of human tyrosyl-DNA phosphodiesterase TDP1 | Q9NUW8 | recombinant TDP1, AlphaScreen DNA substrate cleavage | Potency, µM (series often up to 130 µM), for inactives: top-dose activity change, negative = inhibition, most hits filed as inhibitors | actives 0.28% (n = 350,000) | AID 485290; further: nearly all actives have a fitted effect of over 40% in size
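Here, a 5' biotin and 3' phosphotyrosine-FITC DNA oligonucleotide reports Tdp1 activity: intact substrate bridges AlphaScreen beads, while cleavage leaves a 3' phosphate and drops signal. All incubations at room temperature.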
TDP1 cell noCPT – qHTS for Inhibitors of human tyrosyl-DNA phosphodiesterase 1 (TDP1): qHTS in cells in absence of CPT. DT40 Tdp1-/- hTDP1 cells, no CPT, ATP luminescence, 48 h. Potency, µM (top dose mostly 46.2 µM), for inactives: at the top dose activity change, negative = growth inhibition, most hits filed as inhibitors. actives 15% (n = 420,000). AID 686978, 2013; further: nearly all actives have a fitted effect of over 55% in size
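Readout: luminescence from CellTiter-Glo after 30 min in the dark at RT. Cells: DT40 Tdp1-/- with stable hTDP1, 400/well. Exposure: compounds alone, ≥48 hr, 37 °C.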
RORg inh – blocks mouse ROR gamma transcriptional activity | Drosophila S2 Gal4-RORgamma UAS-luciferase reporter, 20 h | Potency, µM (top dose mostly 53.6 µM), for the others: at the highest dose activity change, negative = inhibition, most hits filed as inhibitors | actives 5.4% (n = 310,000) | AID 2551; further: nearly all actives have a fitted effect of over 60% in size
Target sequence (P51450 whole entry, looked up, the tested form may be a part): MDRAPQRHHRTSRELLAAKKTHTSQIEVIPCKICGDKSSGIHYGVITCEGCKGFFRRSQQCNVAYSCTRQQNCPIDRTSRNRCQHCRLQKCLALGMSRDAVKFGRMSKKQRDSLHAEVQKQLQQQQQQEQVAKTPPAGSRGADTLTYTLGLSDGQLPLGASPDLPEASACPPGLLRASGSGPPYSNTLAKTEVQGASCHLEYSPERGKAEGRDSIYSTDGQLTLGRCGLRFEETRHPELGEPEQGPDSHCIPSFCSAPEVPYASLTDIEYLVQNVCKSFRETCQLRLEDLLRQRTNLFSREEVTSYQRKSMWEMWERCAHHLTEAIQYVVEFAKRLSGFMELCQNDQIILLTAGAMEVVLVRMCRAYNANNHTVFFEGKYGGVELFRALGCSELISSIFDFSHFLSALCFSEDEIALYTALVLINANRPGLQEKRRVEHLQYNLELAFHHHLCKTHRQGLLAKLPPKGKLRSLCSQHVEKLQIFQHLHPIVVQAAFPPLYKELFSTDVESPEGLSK
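In this cell-based reporter format, copper sulfate (700 uM final) drives Gal4–ROR gamma fusion expression from a metallothionein promoter in Drosophila Schneider cells; compounds preincubated 1 hr, reporter read after 20 hr at ambient temperature.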
Gal4-VP16 FLuc – inhibits Gal4-VP16 luciferase reporter, ROR gamma counter-screen; Drosophila S2 Gal4-VP16 UAS-luciferase, luminescence, 20 h; Potency, µM (doses to about 53.6 µM), inactives show at the highest dose activity, negative = inhibition, usual class: inhibitors; actives 3.5% (n = 310,000);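 further: Gal4-VP16 expression switched on by copper sulfate through the metallothionein promoter; nearly all actives have a fitted effect of over 50% in size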
* hit, by the source's call; ? = inconclusive; / = no result given; ! = not confirmed by another sample. The call rests on the fitted dose curve; in most records, active means well fitted curve in the direction sought with a large enough effect; inconclusive means small, poorly fitted or top-dose-only effect, or another doubt; inactive means no such curve, though single readings can be large; an effect the other way counts as inactive or inconclusive. On the % scale 0 is the no-effect control and ±100 the full control effect; potency means the concentration at half of the fitted maximal effect.

SMILES | TDP1 cell CPT | TDP1 inh | TDP1 cell noCPT | RORg inh | Gal4-VP16 FLuc
CCOc1ccc(CN2CCNC(=O)C2CC(=O)NCCN2CCOC2=O)cc1 (stereo not given) | -1% | 0% | 4% | -26% | -9%
COc1ccc(F)cc1S(=O)(=O)NCCN1CCOCC1 | -8% | 5% | -1% | / | /
C[C@H](CO)N1C[C@H](C)[C@@H](CN(C)C(=O)Nc2ccc(C(F)(F)F)cc2)Oc2ccc(NS(=O)(=O)c3ccc(F)cc3)cc2C1=O | ? | 1% | 23µM* | / | /
FC(F)(F)c1ccccc1-n1ccnc1 | ? | 9% | 16µM*! | -19% | 3%
CCN1CCC(N(Cc2ccc3c(c2)OCO3)C(=O)Nc2ccc(Br)c(C)c2)CC1 | ? | -1% | 16µM* | / | /
CN(C)c1ccc(/C=N/N=C/c2ccccc2O)cc1 | ? | -3% | ? | 7.9µM* | ?
CCc1cc2c(=O)nc3n(c2s1)Cc1ccccc1/C3=C(/O)c1ccc(F)cc1 | / | 4% | / | ? | ?
COc1cc(NC(=O)c2cccc3c2C(=O)N(C2CCCCC2)C3)cc(OC)c1OC | 23µM* | 2% | 7.3µM* | 10% | 4%
CCC(=O)N1CCc2cc(S(=O)(=O)NC(C(=O)NCc3ccc(C)cc3)C(C)C)ccc21 (stereo not given) | 5% | 0% | -23% | -1% | -3%
COc1cccc(OCCOCCNCCO)c1 | / | 2% | / | -15% | 1%
CCOC(=O)c1cccc(NC(=O)CCc2c(C)nn(-c3ccc(N4CCCCC4)nn3)c2C)c1 | ? | 7% | 23µM* | / | /
COc1ccc(C(=O)NC2CCCCCC2)cc1S(=O)(=O)N1CCCc2ccccc21 | ? | 2% | ? | 16% | -11%
CCOC(=O)c1ccc(N2C(=O)c3[nH]nc(-c4ccccc4)c3C2c2ccc(CC)cc2)cc1 (stereo not given) | 21µM* | 9% | 18µM* | / | /
CC1C/C=C/C=C/C=C/C=C/C(O[C@@H]2O[C@H](C)[C@@H](O)[C@H](N)[C@@H]2O)CC2OC(O)(CC(O)CC3OC3/C=C/C(=O)O1)CC(O)C2C(=O)O (stereo not given in full) | / | 0% | / | -11% | -4%
O=C(CSc1ncc(CO)n1Cc1ccccc1)Nc1nc2ccccc2s1 | 21µM* | 8% | 16µM* | / | /
COc1ccc(OC)c(/C=C/C(=O)N2CCCc3ccccc32)c1 | -26% | 6% | ? | 35% | -1%
COc1cc(OC)c(OC)cc1/C=C/c1nc2cc3ccccc3cc2c(=O)n1-c1ccc(F)cc1F | 12µM* | 10% | 8.2µM* | / | /
CCc1ccc([C@@H]2CC=C(C(=O)O)CN2S(=O)(=O)c2ccc(C)cc2)cc1 | -1% | 1% | -22% | / | /
BrC(=C\c1ccccc1)/C=N/N1CCN(Cc2ccccc2)CC1 | 1.8µM* | 5% | 3.3µM* | 5% | ?
CC(=NNC(=S)Nc1ccccc1)c1ccccn1 | 0.026µM* | / | 0.12µM* | / | /
CC(=O)c1ccc(S(=O)(=O)N2CCN(C(=O)c3ccc(-n4nc(C)c(Cl)c4C)cc3)CC2)cc1 | 16µM* | 3% | 13µM* | / | /
CCCOc1ccc(C(C)=O)cc1CSc1nc(O)cc(=O)[nH]1 | 21µM* | -1% | 9.2µM* | ? | 3%
COc1ccccc1NC(=O)COC(=O)CCC1CCCC1 | -3% | / | 8% | / | /
COc1ccc(S(=O)(=O)N2CCCC(C(=O)N3CCN(Cc4ccccc4)CC3)C2)cc1Cl (stereo not given) | 21µM* | / | 15µM* | / | /
Cc1ccc(S(=O)(=O)N2CCCN(S(=O)(=O)c3ccc4c(c3)OCCO4)CC2)cc1 | 11µM* | 5% | 11µM* | 80% | -8%
O=C(COc1ccccc1[N+](=O)[O-])Nc1cccc(S(=O)(=O)N2CCCC2)c1 | 23µM* | 2% | 21µM* | / | /
C=CCNC(=O)CC(=O)N/N=C/c1cccc(C)c1 | 2% | 3% | -11% | -11% | -14%

Bioassay records from PubChem.
